# Test results taken from PMC7862700, “An all-to-all approach to the identification of sequence-specific readers for epigenetic DNA modifications on cytosine”.
# Key:
# Assay in all cases: DAPPL (digital affinity profiling via proximity ligation, sequencing); 10 mM Tris-HCl pH 7.5, 50 mM NaCl, 1 mM DTT, 4% glycerol, room temperature, 30 min; GST-TFs on glutathione beads, 16-mer random dsDNA library, 0.1% formaldehyde crosslink after washing; high values mean tight binding
# Conditions in all cases: protein: recombinant; tags: N-terminal GST; dsDNA, one strand shown
# ELK1 = target: T1, ELK1 (Homo sapiens, UniProt P19419 1-428)
# T1 sequence: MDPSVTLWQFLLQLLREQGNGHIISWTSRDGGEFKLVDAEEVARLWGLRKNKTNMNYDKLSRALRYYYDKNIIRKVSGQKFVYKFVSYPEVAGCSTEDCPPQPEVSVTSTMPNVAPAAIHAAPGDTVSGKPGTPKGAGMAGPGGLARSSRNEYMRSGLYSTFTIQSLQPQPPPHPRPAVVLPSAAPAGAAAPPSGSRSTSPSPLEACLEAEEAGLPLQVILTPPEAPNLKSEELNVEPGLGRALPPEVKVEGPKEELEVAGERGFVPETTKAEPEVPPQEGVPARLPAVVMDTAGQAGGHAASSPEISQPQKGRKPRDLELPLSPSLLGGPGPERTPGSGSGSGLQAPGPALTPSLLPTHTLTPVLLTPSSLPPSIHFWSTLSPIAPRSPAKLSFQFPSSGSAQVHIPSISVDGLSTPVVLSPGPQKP
# Procedure, shortened: (§1)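 Pools were built from human transcription factors expressed in yeast as GST fusions, captured on glutathione beads and DNA-barcoded, along with a tag-only sample. Incubation with 200 nmole of a 16-mer random double-stranded DNA library lasted 30 min at room temperature in Tris/NaCl/DTT/glycerol buffer, and was followed by washing, 0.1% formaldehyde crosslinking, proximity ligation, PCR amplification and Illumina NextSeq500 sequencing. Binding signal is the quotient of each hexamer's read frequency for a factor and its frequency for the tag-only sample.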
# GABPA = target: T2, GABPA (Homo sapiens, UniProt Q06546 1-454)
# T2 sequence: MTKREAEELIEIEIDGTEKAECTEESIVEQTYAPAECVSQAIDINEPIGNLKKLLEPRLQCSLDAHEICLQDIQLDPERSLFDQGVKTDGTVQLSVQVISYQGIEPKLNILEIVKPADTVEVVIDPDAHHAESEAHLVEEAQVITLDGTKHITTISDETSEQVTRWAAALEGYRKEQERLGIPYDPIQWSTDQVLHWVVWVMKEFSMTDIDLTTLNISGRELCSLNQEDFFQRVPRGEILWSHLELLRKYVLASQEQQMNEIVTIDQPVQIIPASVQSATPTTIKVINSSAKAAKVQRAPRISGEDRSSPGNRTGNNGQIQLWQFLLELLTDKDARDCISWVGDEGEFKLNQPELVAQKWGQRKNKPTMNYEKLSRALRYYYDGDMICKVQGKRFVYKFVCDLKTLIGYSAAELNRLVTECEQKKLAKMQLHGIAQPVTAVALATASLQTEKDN
# Procedure, shortened: as §1
# ERG = target: T3, ERG (Homo sapiens, UniProt P11308 1-479)
# T3 sequence: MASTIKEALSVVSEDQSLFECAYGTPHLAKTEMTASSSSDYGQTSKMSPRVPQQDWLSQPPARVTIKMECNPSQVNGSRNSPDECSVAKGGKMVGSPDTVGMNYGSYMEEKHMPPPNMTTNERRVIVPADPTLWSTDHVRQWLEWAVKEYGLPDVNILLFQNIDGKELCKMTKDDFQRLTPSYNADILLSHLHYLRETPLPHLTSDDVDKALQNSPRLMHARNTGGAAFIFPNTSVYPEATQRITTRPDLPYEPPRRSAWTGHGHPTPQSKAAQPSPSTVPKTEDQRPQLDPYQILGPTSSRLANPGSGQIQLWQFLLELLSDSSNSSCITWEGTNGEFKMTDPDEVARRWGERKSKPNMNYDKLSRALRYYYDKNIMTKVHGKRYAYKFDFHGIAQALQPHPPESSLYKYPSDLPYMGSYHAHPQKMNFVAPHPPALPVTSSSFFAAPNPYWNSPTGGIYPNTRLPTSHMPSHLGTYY
# Procedure, shortened: as §1
# ELF1 = ELF1 (Homo sapiens, UniProt P32519 1-619)
# Chain of ELF1 (P32519 whole entry): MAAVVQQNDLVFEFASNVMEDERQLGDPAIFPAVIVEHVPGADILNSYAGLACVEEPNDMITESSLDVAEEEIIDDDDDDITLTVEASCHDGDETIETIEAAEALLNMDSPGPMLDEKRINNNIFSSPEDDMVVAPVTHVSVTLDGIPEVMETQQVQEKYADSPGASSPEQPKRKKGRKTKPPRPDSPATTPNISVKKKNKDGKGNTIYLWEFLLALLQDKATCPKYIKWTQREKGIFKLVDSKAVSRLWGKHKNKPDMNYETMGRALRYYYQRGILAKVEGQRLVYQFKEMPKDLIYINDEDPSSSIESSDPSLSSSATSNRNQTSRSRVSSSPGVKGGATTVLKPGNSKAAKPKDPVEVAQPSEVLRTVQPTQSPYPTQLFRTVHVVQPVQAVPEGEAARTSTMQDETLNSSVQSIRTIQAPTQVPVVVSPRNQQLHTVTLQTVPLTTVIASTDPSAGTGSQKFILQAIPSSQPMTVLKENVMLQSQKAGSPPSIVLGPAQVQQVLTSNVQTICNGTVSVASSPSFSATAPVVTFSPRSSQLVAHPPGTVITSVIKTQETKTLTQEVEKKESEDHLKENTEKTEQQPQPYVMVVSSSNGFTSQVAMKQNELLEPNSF
# Procedure, shortened: as §1
# EHF = target: T4, EHF (Homo sapiens, UniProt Q9NZC4 1-300)
# T4 sequence: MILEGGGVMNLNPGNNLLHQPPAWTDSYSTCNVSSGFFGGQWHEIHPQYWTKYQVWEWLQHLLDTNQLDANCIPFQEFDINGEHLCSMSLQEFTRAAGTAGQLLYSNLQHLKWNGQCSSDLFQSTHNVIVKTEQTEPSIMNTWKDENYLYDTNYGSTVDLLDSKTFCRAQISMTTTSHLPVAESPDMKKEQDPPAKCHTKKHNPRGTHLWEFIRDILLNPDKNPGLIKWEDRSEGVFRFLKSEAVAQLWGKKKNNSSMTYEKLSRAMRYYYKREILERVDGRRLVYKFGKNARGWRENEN
# Procedure, shortened: as §1
# SPIB = SPIB (Homo sapiens, UniProt Q01892 1-262)
# Chain of SPIB (Q01892 whole entry): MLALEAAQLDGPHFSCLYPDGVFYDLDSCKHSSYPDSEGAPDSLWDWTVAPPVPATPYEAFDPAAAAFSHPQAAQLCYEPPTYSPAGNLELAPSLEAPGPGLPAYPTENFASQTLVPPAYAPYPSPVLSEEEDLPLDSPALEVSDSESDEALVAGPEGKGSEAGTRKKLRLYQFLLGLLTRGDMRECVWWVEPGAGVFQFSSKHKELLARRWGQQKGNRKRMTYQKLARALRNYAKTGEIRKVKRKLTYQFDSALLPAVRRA
# Procedure, shortened: as §1
# FEV = target: T5, FEV (Homo sapiens, UniProt Q99581 1-238)
# T5 sequence: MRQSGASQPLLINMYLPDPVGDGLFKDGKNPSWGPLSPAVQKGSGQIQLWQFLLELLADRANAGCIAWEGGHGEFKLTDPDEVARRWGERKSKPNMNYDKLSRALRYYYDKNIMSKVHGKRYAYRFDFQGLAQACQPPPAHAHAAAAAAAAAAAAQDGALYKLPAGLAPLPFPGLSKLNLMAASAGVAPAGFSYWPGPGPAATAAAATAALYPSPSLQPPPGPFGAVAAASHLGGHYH
# Procedure, shortened: as §1
# ETV5 = ETV5 (Homo sapiens, UniProt P41161 1-510)
# Chain of ETV5 (P41161 whole entry): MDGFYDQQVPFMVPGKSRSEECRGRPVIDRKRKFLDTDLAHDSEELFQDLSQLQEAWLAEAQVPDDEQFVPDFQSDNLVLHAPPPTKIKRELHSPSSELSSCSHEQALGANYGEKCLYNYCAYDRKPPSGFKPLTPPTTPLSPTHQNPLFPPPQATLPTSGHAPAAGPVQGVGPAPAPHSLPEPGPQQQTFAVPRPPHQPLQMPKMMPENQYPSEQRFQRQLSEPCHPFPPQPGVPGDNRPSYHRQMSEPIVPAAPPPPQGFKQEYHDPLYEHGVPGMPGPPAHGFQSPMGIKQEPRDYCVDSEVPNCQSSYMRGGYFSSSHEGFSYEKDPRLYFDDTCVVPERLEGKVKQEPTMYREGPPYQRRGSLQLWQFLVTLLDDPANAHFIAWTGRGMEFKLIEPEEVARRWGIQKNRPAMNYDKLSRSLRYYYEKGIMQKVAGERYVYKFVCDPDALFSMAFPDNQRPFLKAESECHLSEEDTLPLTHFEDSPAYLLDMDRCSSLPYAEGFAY
# Procedure, shortened: as §1
# ELF4 = ELF4 (Homo sapiens, UniProt Q99607 1-663)
# Chain of ELF4 (Q99607 whole entry): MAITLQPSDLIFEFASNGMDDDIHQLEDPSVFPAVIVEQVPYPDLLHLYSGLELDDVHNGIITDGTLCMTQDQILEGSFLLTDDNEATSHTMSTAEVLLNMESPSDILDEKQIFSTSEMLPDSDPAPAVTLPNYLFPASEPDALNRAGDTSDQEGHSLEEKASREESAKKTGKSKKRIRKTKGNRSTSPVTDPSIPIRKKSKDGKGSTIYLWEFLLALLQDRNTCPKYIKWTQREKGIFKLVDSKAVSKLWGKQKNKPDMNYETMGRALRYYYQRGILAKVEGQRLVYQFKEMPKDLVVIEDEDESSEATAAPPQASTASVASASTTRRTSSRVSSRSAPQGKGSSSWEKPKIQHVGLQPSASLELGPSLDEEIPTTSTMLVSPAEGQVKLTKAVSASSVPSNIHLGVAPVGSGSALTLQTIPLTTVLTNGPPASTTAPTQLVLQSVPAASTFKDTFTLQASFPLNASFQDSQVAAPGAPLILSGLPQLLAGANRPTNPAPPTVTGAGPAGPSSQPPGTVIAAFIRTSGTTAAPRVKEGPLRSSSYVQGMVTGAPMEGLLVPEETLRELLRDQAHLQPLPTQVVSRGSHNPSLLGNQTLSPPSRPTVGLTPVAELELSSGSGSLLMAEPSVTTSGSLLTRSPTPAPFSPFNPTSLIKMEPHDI
# Procedure, shortened: as §1
# ELK4 = target: T6, ELK4 (Homo sapiens, UniProt P28324-2 1-405)
# T6 sequence: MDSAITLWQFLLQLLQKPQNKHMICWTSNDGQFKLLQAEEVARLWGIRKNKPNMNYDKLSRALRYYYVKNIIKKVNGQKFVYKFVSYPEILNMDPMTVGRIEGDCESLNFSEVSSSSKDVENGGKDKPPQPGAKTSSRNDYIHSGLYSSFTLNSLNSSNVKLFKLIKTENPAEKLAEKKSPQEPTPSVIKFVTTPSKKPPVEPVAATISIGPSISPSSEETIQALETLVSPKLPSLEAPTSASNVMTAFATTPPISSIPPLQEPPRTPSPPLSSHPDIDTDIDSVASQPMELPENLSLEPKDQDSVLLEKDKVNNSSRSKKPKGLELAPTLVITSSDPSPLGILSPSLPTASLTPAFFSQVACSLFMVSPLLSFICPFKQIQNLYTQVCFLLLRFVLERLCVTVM
# Procedure, shortened: as §1
sequence,measurement,setting,value
CATTGT,binding signal,ELK1,"1.14 fold enrichment (6-mer frequency, TF over GST control)"
same,binding signal,GABPA,"1.19 fold enrichment (6-mer frequency, TF over GST control)"
same,binding signal,ERG,"1.12 fold enrichment (6-mer frequency, TF over GST control)"
same,binding signal,ELF1,"1.1 fold enrichment (6-mer frequency, TF over GST control)"
same,binding signal,EHF,"1.14 fold enrichment (6-mer frequency, TF over GST control)"
same,binding signal,SPIB,"1.04 fold enrichment (6-mer frequency, TF over GST control)"
same,binding signal,FEV,"1.09 fold enrichment (6-mer frequency, TF over GST control)"
same,binding signal,ETV5,"1.19 fold enrichment (6-mer frequency, TF over GST control)"
same,binding signal,ELF4,"1.14 fold enrichment (6-mer frequency, TF over GST control)"
same,binding signal,ELK4,"1.17 fold enrichment (6-mer frequency, TF over GST control)"
